Screens as filed in PubChem BioAssay.
Only some compounds are listed: those with a hit (about 2.4% of all), similar ones and a draw of the others.
D2 antag – HTS Assay for Allosteric Antagonists of the Human D2 Dopamine Receptor: Primary Screen for Antagonists; D(2) dopamine receptor (Homo sapiens), P14416; HEK293 TREx D2 cells, calcium flux, dopamine EC80; inhibition, % at 10 µM; 340,000 compounds, 2% hits; in the data active = inhibition above about 30%; inactive = below that, where a call was filed
Target sequence (P14416 whole entry, looked up): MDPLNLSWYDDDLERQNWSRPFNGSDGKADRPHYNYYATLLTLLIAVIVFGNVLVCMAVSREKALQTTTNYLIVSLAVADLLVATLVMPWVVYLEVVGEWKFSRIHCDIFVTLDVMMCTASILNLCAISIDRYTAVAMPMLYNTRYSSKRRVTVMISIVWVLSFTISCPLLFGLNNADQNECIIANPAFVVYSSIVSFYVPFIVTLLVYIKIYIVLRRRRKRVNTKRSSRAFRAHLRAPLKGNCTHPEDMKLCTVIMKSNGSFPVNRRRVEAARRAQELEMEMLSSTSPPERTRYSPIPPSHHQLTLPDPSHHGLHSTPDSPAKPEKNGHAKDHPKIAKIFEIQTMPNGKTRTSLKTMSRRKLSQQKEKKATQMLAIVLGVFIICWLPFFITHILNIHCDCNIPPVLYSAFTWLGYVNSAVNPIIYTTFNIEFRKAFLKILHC
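Calcium flux kinetic readout in an inducible HEK293 TREx D2 line plated overnight at 30 C. After 180 s compound exposure, an EC80 dopamine challenge follows with another 180 s kinetic read to detect antagonism.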
D2 ag-1 – HTS Assay for Allosteric Agonists of the Human D2 Dopamine Receptor: Primary Screen for Agonists. HEK293 T-REx D2 cells, calcium flux agonist mode. AID 485358, 2010. D(2) dopamine receptor (Homo sapiens), P14416. 340,000 compounds, 0.53% hits. activation, % at 2 µM;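 active = activation over 3 SD above normal in the single-dose calcium agonist read, cut at about 30% in these data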
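In this primary screen, compounds producing a positive calcium signal within 180 s of addition to tetracycline-induced, force-coupled HEK293 Trex D2 cells are flagged; cells are dye-loaded with a no-wash calcium kit beforehand.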
D2 PAM-1 – HTS Assay for Positive Allosteric Modulators of the Human D2 Dopamine Receptor: Primary Screen for Potentiators. D(2) dopamine receptor (Homo sapiens), P14416. HEK293 T-REx D2, calcium flux, EC20 dopamine potentiation. potentiation, % at 10 µM. 340,000 compounds, 0.34% hits. AID 485347, 2010;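 active = potentiation over 3 SD above the plate norm, cut at about 30% in these data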
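Calcium flux readout, no-wash dye, 1 read/s. Inducible HEK293 Trex D2 line, overnight 30 C. Compound alone 180 s (agonist flags), then EC20 dopamine, another 180 s to score potentiation.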
D2 PAM-2 – Beta-Arrestin HTS for Positive Allosteric Modulators of the Human D2 Dopamine Receptor: Potentiators; DiscoveRx D2 beta-arrestin cells, luminescence, 90 min; 100% = 57 uM dopamine signal; potentiation, % (test concentration not listed); 360,000 compounds, 0.23% hits; in the data active = potentiation above about 50%; inconclusive = mostly about 30% to 49%
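PathHunter D2 cells, attached overnight at 37 deg C, received compound in DMSO plus dopamine at EC20 (50 nM final) for 90 min at 37 deg C. Beta-arrestin recruitment was read as luminescence after 1 h with detection reagent at ambient temperature.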
D2 ag-2 – Beta-Arrestin HTS for Positive Allosteric Modulators of the Human D2 Dopamine Receptor: Agonists | D(2) dopamine receptor (Homo sapiens), P14416 | DiscoveRx PathHunter D2 beta-arrestin, luminescence, 90 min; 100% = 57 uM dopamine signal | activation, % (concentration not given with the values) | 360,000 compounds, 0.084% hits | AID 624465, 2012; in the data active = activation above about 40%; inconclusive = between about 15% and that limit
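DiscoveRx PathHunter D2 beta-arrestin cells (2,100/well) attached overnight, then compound-stimulated 90 min at 37 C in HBSS/10 mM HEPES/0.1% Tween-20 buffer; beta-galactosidase complementation read by luminescence after 1 h at ambient temperature. Dopamine 57 uM final (EC100) as control.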
Each line names hits and unclear results; the compound was inactive in the other large screens.

Cc1ccc(S(=O)(=O)c2cn(Cc3ccccc3F)c3cc4c(cc3c2=O)OCO4)cc1	none (no result: D2 antag, D2 PAM-2, D2 ag-2)
CC(C)Cc1nc(N2CCC(C(N)=O)CC2)c2nnn(Cc3ccccc3)c2n1	none (no result: D2 antag, D2 ag-1, D2 PAM-1)
COc1ccc([N+](=O)[O-])cc1NC(=O)CCCOc1ccccc1	none
CCOc1ccc(NC(=NCc2ccc3c(c2)OCO3)SC2CC(=O)N(c3ccccc3)C2=O)cc1 (configuration not stated)	D2 PAM-1 31
CCCOc1ccc(NC(=O)CC2C(=O)N(CC)C(=S)N2CCCN2CCN(Cc3ccccc3)CC2)cc1 (configuration not stated)	D2 antag 33, D2 ag-2 inconclusive (no result: D2 PAM-1)
Cc1cccc(N(CC(=O)N2CCCC2)S(=O)(=O)c2ccccc2)c1	none (no result: D2 antag, D2 ag-1, D2 PAM-1)
CN1CCN(Cc2c(C#N)c3ccccc3n2C)CC1	none
O=C(NNC(=S)NCc1ccco1)c1ccc(Cl)s1	D2 antag 33
O=c1[nH]c2cc3c(cc2cc1CN(CCc1ccccc1)Cc1nnnn1C1CCCC1)OCCO3	D2 ag-1 35 (no result: D2 PAM-2, D2 ag-2)
Cc1nn(CC(=O)Nc2ccc(Br)cc2F)c(=O)c2cccn12	D2 antag 47
CSc1ccc(C2Nc3cccc4cccc(c34)N2)cc1	D2 PAM-2 58, D2 ag-2 54
O=c1[nH]c2c(c(=O)[nH]1)CCC2	D2 antag 36.9
CCC(C)c1ccccc1OCCCCN1CCCC1 (configuration not stated)	D2 antag 65
O=C(Nc1cc(-c2ccc(F)c(F)c2)no1)c1ccccc1F	none (no result: D2 antag, D2 PAM-2, D2 ag-2)
O=C(CCN1CCC(c2ccccc2)C1)c1ccc2c(c1)OCCO2 (configuration not stated)	D2 antag 86.7
CCOc1ccccc1C(=O)N(CCC(=O)OC)c1ccccn1	none
CCCN(CC(=O)Nc1ccccc1C)C(=O)c1ccc(S(=O)(=O)N2CCCC2)cc1	D2 antag 30
O=C(Nc1ccc(S(=O)(=O)Nc2ncccn2)cc1)c1cccnc1	D2 antag 42
CC1(C)C(=S)N(Cc2ccccc2)c2ccccc21	D2 PAM-2 62.5
CCOc1ccc(CCNC(=O)c2sc3nc4n(c(=O)c3c2C)CCCC4)cc1OCC	none (no result: D2 antag, D2 PAM-2, D2 ag-2)
Cc1nn(Cc2ccc([N+](=O)[O-])cc2)c(=O)n1-c1cccc(Cl)c1	D2 antag 32.5
CCOC(=O)Nc1ccc2c(c1)Nc1ccccc1S2	D2 PAM-2 63
CN(C)C(=O)c1cc(C(=O)Cc2ccccc2)c[nH]1	D2 antag 37.3
O=C(CN1CCOCC1)Nc1scc2c1c(=O)oc1ccccc12	D2 antag 36
O=C(CSc1nnc(-c2ccc(Cl)cc2)n1-c1ccc(Cl)cc1)N/N=C/c1ccco1	none
COCCNC(=S)N(CCc1c(C)[nH]c2ccc(Cl)cc12)Cc1cccs1	none
Cc1ccc(-c2noc(CN(C3CCCCC3)S(=O)(=O)c3ccc(C)cc3)n2)cc1	none (no result: D2 antag, D2 PAM-2, D2 ag-2)
COc1ccc(N2C(=O)C(CC(=O)Nc3ccccc3)N(Cc3ccc4c(c3)OCO4)C2=O)cc1 (configuration not stated)	D2 antag 43
Cc1ccc(S(=O)(=O)NC(=O)Nc2cccc([N+](=O)[O-])c2)cc1	D2 antag 68
COC(=O)[C@@]1(Cc2ccc(OC)cc2)[C@@H]2C(=CC(=O)[C@H]2CC(=O)C(=O)N2CCCC2)CN1C(=O)c1ccccc1	D2 antag 38
Cc1cc(/C=C2\NC(=S)N(C)C2=O)ccc1N1CCCC1	D2 antag 42, D2 ag-1 69
COc1cc(O)c(C(CCN2CCN(c3ccccc3)CC2)c2cc(OC)c(OC)c(OC)c2)c(OC)c1 (configuration not stated)	D2 antag 67.1
CCn1cc(C(=O)N(C)c2cc(C)ccc2C)c2cc(OC)c(OC)cc2c1=O	none (no result: D2 antag, D2 PAM-2, D2 ag-2)
CCc1cccc(C)c1NC(=O)CN1CCCN(Cc2ccccc2Cl)S1(=O)=O	none (no result: D2 antag, D2 PAM-2, D2 ag-2)
O=[N+]([O-])c1ccc(S(=O)(=O)NCCN2CCOCC2)cc1	D2 PAM-1 49.0
O=C(c1ccc2c3c(cccc13)CC2)C1CCCN(C(=O)c2cc[n+]([O-])cc2)C1 (configuration not stated)	none
COCc1c(Br)c(C)nc2sc3c(=O)n(-c4cccc(Br)c4)nnc3c12	none (no result: D2 antag, D2 PAM-2, D2 ag-2)
CCOC(=O)c1[nH]c(=O)[nH]c1CSc1nc(C)cc(C)n1	D2 antag 32
CC(=O)C1=C(C)OC(N)=C(C#N)C1c1cc2cc(C)c(C)cc2nc1Cl (configuration not stated)	D2 antag 31
Clc1ccc(OCc2nnc(-c3ccccc3Br)o2)cc1	D2 antag 36.4
O=C1C(c2ccc(F)cc2)N(CCc2ccccc2)C(=O)CN1C1CCCCCC1 (configuration not stated)	none (no result: D2 antag, D2 PAM-2, D2 ag-2)
Cc1ccc(C)c(Nc2nnc(-c3ccc(C)c(S(=O)(=O)N4CCN(C)CC4)c3)c3ccccc23)c1	none (no result: D2 antag, D2 PAM-2, D2 ag-2)
CSc1cccc(CN2CCN(CCc3ccccc3)C(CCO)C2)c1 (configuration not stated)	none
O=C(CSc1nc2c(sc3ccccc32)c(=O)n1CCCN1CCCC1)NCC1CCCO1 (configuration not stated)	D2 PAM-1 41.0
COC(=O)c1cc2oc3ccccc3c2n1Cc1nc(-c2cccc(Cl)c2)oc1C	none (no result: D2 antag, D2 PAM-2, D2 ag-2)
CCOc1ccc(NC(=O)NCc2ccccn2)cc1	none
COc1ccc(Cl)cc1S(=O)(=O)NC1CC(C)(C)NC(C)(C)C1	none (no result: D2 antag, D2 ag-1)
Oc1ccccc1N1CCN(c2ncnc3scc(-c4ccc(F)cc4)c23)CC1	none (no result: D2 antag, D2 ag-1, D2 PAM-1)
Cc1ccc2occ(-c3cc(-c4ccc(F)cc4)nc4c3COc3ccc(F)cc3-4)c(=O)c2c1	none (no result: D2 antag, D2 PAM-2, D2 ag-2)
Cc1cc(C(=O)O)ccc1N/C=C1\CCCC(C)C1=O (configuration not stated)	none
Cn1c(CN2CCCC2)nc2cc(NS(=O)(=O)c3ccccc3)ccc21	D2 antag 67
Cc1c(NS(=O)(=O)c2ccccc2)cc(Cl)c(O)c1C	D2 PAM-2 62, D2 ag-2 inconclusive (no result: D2 PAM-1)
O=C(NCCCNC(=O)c1c(F)cccc1F)c1c(F)cccc1F	none
CCOc1ccc(-c2c(C(=O)N/N=C/c3cccs3)nnn2-c2nonc2N)cc1	D2 ag-2 inconclusive
CC(NC(=O)c1ccco1)C(=O)N1CCN(C(c2ccccc2)c2ccccc2)CC1 (configuration not stated)	D2 PAM-2 57
Cc1ccc(C(=O)N2CCc3cc(CNC(=O)c4ccnn4C)ccc32)cc1	none (no result: D2 antag, D2 PAM-2, D2 ag-2)
COc1cccc2c1Oc1ncccc1N(C(=O)CCC(=O)NCc1ccc(OC(C)C)cc1)C2	none (no result: D2 antag, D2 ag-1, D2 PAM-2, D2 ag-2)
COc1cccc(NC(=O)CN(C)C(=O)c2cccc(NS(=O)(=O)c3ccccc3)c2)c1	D2 antag 32
c1nc(N2CCCC2)c2[nH]cnc2n1	none
